PubChem BioAssay (NCI)
About 79,000 compounds went through this panel and 15% of them were active in at least one assay; those are over-represented in the sample as a whole. Active and inactive are the calls of the source. No stated cut-off is given here; in the data, active means growth inhibition above about 70%; inactive means the rest.

Assay: NCI Yeast Anticancer Drug Screen. Data for the rad52 strain (AID 147);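 further: 0% = growth of vehicle-treated control cultures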
Details: S. cerevisiae rad52 mutant growth inhibition, active compounds read high
Experimental: Growth inhibition of yeast strains with defined genetic alterations is measured as a screen for potential anti-cancer activity. Selected strains with alterations in DNA damage repair or cell cycle control were exposed to compounds and growth inhibition was measured relative to vehicle treated controls. The strain used in this assay is rad52

Measured: growth inhibition

CC1(C)C(C=O)=CCC1CC(N)=O (stereo not given)
active: at 100.0 µM 80%
inactive: at 1.2 µM -1% | at 3.7 µM -1% | at 11.0 µM 0% | at 33.0 µM 7%

CC(C)(O)c1ccccc1C(c1ccccc1)c1ccccc1
inactive: at 1.2 µM 0% | at 3.7 µM -3% | at 11.0 µM 9% | at 33.0 µM 3% | at 100.0 µM 8%

O=C1CSC(=S)N1Cc1ccc(Cl)cc1Cl
inactive: at 1.2 µM -4% | at 3.7 µM 8%
active: at 11.0 µM 98% | at 33.0 µM 99% | at 100.0 µM 98%

N#CC(=C1C=CC(=NO)C=C1)c1ccccc1
active: at 11.0 µM 98% | at 33.0 µM 99% | at 100.0 µM 99%
inactive: at 1.2 µM 6% | at 3.7 µM 24%

N#CSC1CCCCNC1=O (stereo not given)
inactive: at 1.2 µM 2% | at 3.7 µM 10% | at 11.0 µM 32%
active: at 33.0 µM 83% | at 100.0 µM 98%

COc1ccc(/C(C#N)=C/c2ccc(OC)c(OC)c2)cc1
inactive: at 1.2 µM 10% | at 3.7 µM -6% | at 11.0 µM -1% | at 33.0 µM -13% | at 100.0 µM 21%

O=C(O)c1ccccc1.[Ag]
active: at 1.2 µM 72% | at 3.7 µM 101% | at 11.0 µM 99% | at 33.0 µM 98% | at 100.0 µM 98%

O=C1C=CC(=Nc2ccccc2)c2ccccc21
active: at 100.0 µM 77%
inactive: at 1.2 µM 1% | at 3.7 µM 5% | at 11.0 µM 20% | at 33.0 µM 55%
